# Values without a mark were called inactive. Inconclusive results are not listed. The list shows a part of the results. Where a call stands in place of a potency, no number is given. Calls of active or inactive are those of the source. Unless noted, calls come from the whole dose curve; as a rule, active = well fitted curve in the direction sought with a large enough effect; inconclusive = small, poorly fitted or top-dose-only effect, or another doubt; inactive = no such curve, though single readings can be large; an effect the other way counts as inactive or inconclusive.
# Assays:
# [1] = molecular target: Cytochrome P450 2C9 (Homo sapiens) (UniProt P11712); assay: qHTS Assay for Inhibitors and Substrates of Cytochrome P450 2C9 (AID 883); note: nearly all actives have a fitted effect of over 60% in size; note: potency is the fitted concentration of half-maximal effect
# Procedure, shortened: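 A luminogenic readout tracked human CYP2C9 (10nM) converting deoxyluciferin (100uM, at KM) in 25mM KPO4 during 60 min at 37C with regenerated NADPH. Values normalized to 57uM sulphaphenazole as complete inhibition.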
# [2] = qHTS Assay for Identification of Small Molecule Agonists for Thrombopoietin (TPO) Signaling Pathway (AID 917)
# Procedure, shortened: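 Murine Ba/F3 cells stably expressing human TPO receptor and a Glycoprotein IIb promoter–luciferase reporter were IL-3-starved overnight, then treated with compounds plus TPO (26 pM final, its EC50) for 24 hrs at 37 C; luminescence was read.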
# [3] = molecular target: Muscarinic acetylcholine receptor M1 (Rattus norvegicus) (UniProt P08482); assay: qHTS Assay for Antagonists of Acetylcholine Muscarinic M1 Receptor: Kinetic Measurement of Intracellular Calcium Response (AID 943);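 note: Fluo-4 calcium signal as peak divided by basal fluorescence over 4 min; series mostly up to about 35 µM; nearly all actives have a fitted effect of over 75% in size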
# Procedure, shortened: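 CHO cells stably expressing rat M1 were loaded with no-wash Fluo-4 dye for 1 h at 37C, pre-incubated 10 min with compound, then challenged with EC80 carbachol (100 nM final); kinetic calcium read 4 min, peak/basal ratio.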
# [4] = molecular target: Muscarinic acetylcholine receptor M1 (Rattus norvegicus) (UniProt P08482); assay: qHTS Assay for Antagonists of Acetylcholine Muscarinic M1 Receptor: Measurement of IP-One Response (AID 944); note: nearly all actives have a fitted effect of over 75% in size
# Procedure, shortened: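 CHO cells expressing rat M1 receptor, recovered overnight, were pre-incubated 10 min with compound, then stimulated 30 min with carbachol at EC80 (200 nM) in LiCl-containing buffer, pH 7.4. IP1 accumulation was read by HTRF (620/665 nm).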
# [5] = molecular target: Pyruvate kinase (Leishmania mexicana) (UniProt Q27686); assay: qHTS Validation Assay for Inhibitors of Leishmania Mexicana Pyruvate Kinase (AID 945)
# Procedure, shortened: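 qHTS eight-point titrations against 0.2 nM LmPYK (E451W) in imidazole buffer pH 7.2 with 0.5 mM PEP, 0.1 mM ADP; 1 h, room temperature. Readout: PKLight luminescence, normalized to neutral DMSO wells.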
# [6] = molecular target: Pyruvate kinase PKM (Homo sapiens) (UniProt P14618); assay: qHTS Assay for Activators of Human Muscle Pyruvate Kinase (AID 954; active = well fitted curve in the direction sought with a large enough effect, not every such curve was filed as active)
# Procedure, shortened: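 Purified human PKM2 (0.1 nM) with 0.5 mM PEP (Km) and 0.1 mM ADP in 50 mM imidazole pH 7.2, KCl, MgCl2, 1 h at room temperature; ATP formed read by coupled luciferase luminescence. Normalized to no-enzyme/110 uM thiadiazolimine inhibition; 0.3 nM enzyme column for activation.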
# [7] = molecular target: Alpha-galactosidase A (Homo sapiens) (UniProt P06280); assay: Counterscreen for Glucocerebrosidase Inhibitors: qHTS Assay for Human alpha-Galactosidase at pH 4.5 (AID 992)
# Procedure, shortened: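 Human enzyme (2 nM) with 80 uM 4-methylumbelliferyl alpha-D-galactopyranoside in 50 mM citric acid, 0.005% Tween-20, pH 4.5, 20 min at room temperature. Compounds 0.7 nM–77 uM; fluorescence Ex 365/Em 440 after pH 10 stop; AC50 from Hill fits.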
# [8] = molecular target: alpha-glucosidase (Oryza sativa, rice) (UniProt Q653V4); assay: Counterscreen for Glucocerebrosidase Inhibitors: qHTS Assay for Rice alpha-Glucosidase at pH 5.0 (AID 997)
# Procedure, shortened: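 Rice alpha-glucosidase (4 nM final) with 400 uM 4-methylumbelliferyl-alpha-D-glucopyranoside in citrate buffer pH 5.0, 20 min at room temperature, stopped at pH 10; fluorescence 365/440 nm, compounds 0.7 nM–77 uM, AC50 from Hill fits.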
# [9] = molecular target: Cytochrome P450 2C19 (Homo sapiens) (UniProt P33261); assay: qHTS Assay for Inhibitors and Substrates of Cytochrome P450 2C19 (AID 899); note: nearly all actives have a fitted effect of over 60% in size; note: potency is the fitted concentration of half-maximal effect
# Procedure, shortened: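 NADPH-dependent conversion of Luciferin-H EGE (10uM, at KM) by 5nM enzyme in 50mM KPO4, 60 min at 37C following 10 min compound preincubation. Stopped with luciferin detection buffer; luminescence read after 20 min.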
# [10] = molecular target: Dual specificity protein kinase CLK4 (Homo sapiens) (UniProt Q9HAZ1); assay: qHTS Assay for Inhibitors of CDC-like Kinase 4 (Kinase-Glo Assay) (AID 1770); note: nearly all actives have a fitted effect of over 65% in size; note: potency is the fitted concentration of half-maximal effect
# Procedure, shortened: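 Recombinant human Clk4 (25 nM) phosphorylated RS repeat peptide (100 uM) with 1 uM ATP in Tris pH 7.5/MgCl2/EGTA/DTT/Triton buffer for 4.5 h at room temperature. Residual ATP was quantified by Kinase-Glo luciferase luminescence.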
# [11] = molecular target: Dual specificity protein kinase CLK4 (Homo sapiens) (UniProt Q9HAZ1); assay: qHTS Assay for Inhibitors of CDC-like Kinase 4 (ADP-Glo Assay) (AID 1771); note: nearly all actives have a fitted effect of over 70% in size; note: potency is the fitted concentration of half-maximal effect
# Procedure, shortened: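 Clk4 (25 nM) was incubated 1 hr at room temperature with 100 uM RS repeat peptide and 1 uM ATP in buffer with 2 mM MgCl2, 0.5 mM EGTA, 2.5 mM DTT. ADP formed was quantified by ADP-Glo luminescence.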
# [12] = molecular target: Dual specificity protein kinase CLK4 (Homo sapiens) (UniProt Q9HAZ1); assay: qHTS Assay for Inhibitors of CDC-like Kinase 4 (ADP-FP Assay) (AID 1795); note: nearly all actives have a fitted effect of over 60% in size; note: potency is the fitted concentration of half-maximal effect
# Procedure, shortened: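 Recombinant human Clk4 (6.25 nM) phosphorylated RS repeat peptide (100 uM) with 1 uM ATP in Tris pH 7.5/MgCl2/EGTA/DTT/Triton buffer for one hour. ADP was quantified by Transcreener competitive fluorescence polarization against an ADP calibration curve.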
# [13] = molecular target: Vitamin D3 receptor (Homo sapiens) (UniProt P11473); assay: qHTS for Inhibitors of the vitamin D receptor (VDR): Hit Validation in Primary Screen (AID 602199); conditions: VDR-coactivator inhibition assay, qHTS confirmation; note: potency is the fitted concentration of half-maximal effect
# Procedure, shortened: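 Fluorescence polarization assay of VDR binding to Alexa 647-labelled SRC2-3 coactivator peptide: 800nM VDR with 5uM LG19078 agonist, compounds, 2 h at room temperature, read Ex 620 nm/Em 688 nm.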
# [14] = molecular target: Cytochrome P450 2D6 (Homo sapiens) (UniProt P10635); assay: qHTS Assay for Inhibitors and Substrates of Cytochrome P450 2D6 (AID 891); note: potency is the fitted concentration of half-maximal effect; nearly all actives have a fitted effect of over 60% in size
# Procedure, shortened: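 Human CYP2D6 (5 nM) with 30 uM Luciferin-ME EGE (at Km) in 100 mM KPO4, compound preincubated 10 min, then NADPH regeneration system for 60 min at room temperature. Luciferin read by luminescence; normalized to 1.43 uM quinidine.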
# [15] = qHTS Assay for Identification of Small Molecule Agonists for Hypoxia Response Element Signaling Pathway (AID 914; active = well fitted activation curve with a large enough effect in the signal ratio, with a control signal flat, not every such curve was filed as active; the % refers to the signal ratio; note: potency is the fitted concentration of half-maximal effect); conditions: ME-180 (cervical carcinoma) HRE-bla reporter, beta-lactamase ratio, CoCl2, 17 h; activation: hits give high values
# Procedure, shortened: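 Positive modulation of EC50 CoCl2-induced hypoxia response element signaling is measured in ME-180 cells with a beta-lactamase reporter. Compounds are titrated, incubation runs 17 hours, and %Activity derives from the blue/green ratio.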
# [16] = molecular target: Rap guanine nucleotide exchange factor 3 (Homo sapiens) (UniProt O95398); assay: Confirmatory qHTS for agonist of cAMP-regulated guanine nucleotide exchange factor 3 (EPAC1) (AID 1645881); note: nearly all actives have a fitted effect of over 75% in size; note: potency is the fitted concentration of half-maximal effect;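 for activation: EPAC1 catalysed release of BODIPY-GDP from Rap1B seen as fluorescence loss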
# [17] = molecular target: Rap guanine nucleotide exchange factor 4 (Homo sapiens) (UniProt Q8WZA2); assay: Confirmatory qHTS for agonist of cAMP-regulated guanine nucleotide exchange factor 4 (EPAC2) (AID 1645884);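 note: nucleotide exchange releases bodipy-GDP from Rap1 and this lowers its fluorescence; nearly all actives have a fitted effect of over 65% in size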
# [18] = molecular target: Rap guanine nucleotide exchange factor 4 (Homo sapiens) (UniProt Q8WZA2); assay: Confirmatory qHTS for antagonist of cAMP-regulated guanine nucleotide exchange factor 4 (EPAC2) (AID 1645885); note: nearly all actives have a fitted effect of over 25% in size; note: potency is the fitted concentration of half-maximal effect
# [19] = molecular target: Rap guanine nucleotide exchange factor 3 (Homo sapiens) (UniProt O95398); assay: Confirmatory qHTS for antagonist of cAMP-regulated guanine nucleotide exchange factor 3 (EPAC1) (AID 1645880); note: nearly all actives have a fitted effect of over 55% in size; note: potency is the fitted concentration of half-maximal effect
# Procedure, shortened: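 Nucleotide exchange uses 100 nM EPAC1, 250 nM RAP1B-BODIPY-GDP and 50 uM GDP, with compounds in a concentration-titration series. After 5 min at room temperature, fluorescence (480 nm ex/540 nm em) is read every 5 min for 30 min. Data are normalized to control ATA and DMSO.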
# Sequence of Pyruvate kinase PKM (Homo sapiens) (P14618 whole entry, looked up): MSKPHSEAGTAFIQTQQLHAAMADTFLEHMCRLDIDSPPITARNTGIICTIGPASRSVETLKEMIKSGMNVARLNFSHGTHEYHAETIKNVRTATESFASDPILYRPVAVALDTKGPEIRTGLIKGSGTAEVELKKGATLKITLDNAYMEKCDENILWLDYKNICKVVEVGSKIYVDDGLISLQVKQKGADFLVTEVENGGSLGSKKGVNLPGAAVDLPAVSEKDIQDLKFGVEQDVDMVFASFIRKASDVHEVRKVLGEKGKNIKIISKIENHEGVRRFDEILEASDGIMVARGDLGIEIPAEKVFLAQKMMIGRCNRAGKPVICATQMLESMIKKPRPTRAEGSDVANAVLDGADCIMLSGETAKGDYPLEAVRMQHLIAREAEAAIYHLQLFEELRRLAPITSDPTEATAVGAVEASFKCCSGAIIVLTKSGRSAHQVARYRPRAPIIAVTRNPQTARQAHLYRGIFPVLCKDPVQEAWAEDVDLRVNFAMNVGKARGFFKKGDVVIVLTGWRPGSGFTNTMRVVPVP
# Sequence of Vitamin D3 receptor (Homo sapiens) (P11473 whole entry, looked up): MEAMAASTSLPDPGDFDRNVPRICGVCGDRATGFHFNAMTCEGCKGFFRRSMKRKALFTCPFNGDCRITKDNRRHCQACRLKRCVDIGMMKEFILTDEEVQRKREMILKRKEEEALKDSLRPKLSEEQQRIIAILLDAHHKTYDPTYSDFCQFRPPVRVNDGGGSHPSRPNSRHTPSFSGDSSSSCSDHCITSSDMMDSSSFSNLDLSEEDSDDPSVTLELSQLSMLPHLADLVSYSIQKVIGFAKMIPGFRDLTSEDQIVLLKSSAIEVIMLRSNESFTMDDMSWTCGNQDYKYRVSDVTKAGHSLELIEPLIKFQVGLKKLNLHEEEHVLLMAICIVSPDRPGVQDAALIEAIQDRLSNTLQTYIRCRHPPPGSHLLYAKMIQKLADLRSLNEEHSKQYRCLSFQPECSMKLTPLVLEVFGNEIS
# Sequence of Rap guanine nucleotide exchange factor 3 (Homo sapiens) (O95398 whole entry, looked up): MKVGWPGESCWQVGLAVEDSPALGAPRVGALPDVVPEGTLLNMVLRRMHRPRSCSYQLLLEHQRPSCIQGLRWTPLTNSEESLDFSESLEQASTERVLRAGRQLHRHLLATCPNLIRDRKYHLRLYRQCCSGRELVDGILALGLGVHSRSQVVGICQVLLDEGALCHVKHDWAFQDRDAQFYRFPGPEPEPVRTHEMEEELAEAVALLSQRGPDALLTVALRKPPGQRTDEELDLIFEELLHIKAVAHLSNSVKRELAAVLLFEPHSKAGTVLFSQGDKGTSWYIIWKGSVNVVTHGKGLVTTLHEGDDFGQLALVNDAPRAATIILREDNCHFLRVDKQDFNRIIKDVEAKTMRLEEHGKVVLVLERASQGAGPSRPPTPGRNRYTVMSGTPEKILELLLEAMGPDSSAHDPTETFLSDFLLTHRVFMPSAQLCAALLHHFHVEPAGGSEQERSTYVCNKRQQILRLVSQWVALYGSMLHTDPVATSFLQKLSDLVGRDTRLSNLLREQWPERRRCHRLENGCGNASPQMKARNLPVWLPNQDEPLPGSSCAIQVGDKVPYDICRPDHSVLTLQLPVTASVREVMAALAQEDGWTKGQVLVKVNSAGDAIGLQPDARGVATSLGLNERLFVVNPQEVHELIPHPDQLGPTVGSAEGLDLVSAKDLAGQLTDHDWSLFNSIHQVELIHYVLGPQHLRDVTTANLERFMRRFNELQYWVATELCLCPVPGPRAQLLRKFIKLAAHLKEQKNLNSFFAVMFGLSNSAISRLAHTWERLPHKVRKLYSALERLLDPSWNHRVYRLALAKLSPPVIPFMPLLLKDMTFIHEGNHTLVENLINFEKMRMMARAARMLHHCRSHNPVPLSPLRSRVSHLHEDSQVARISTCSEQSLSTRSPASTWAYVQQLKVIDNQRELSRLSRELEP
# Sequence of Pyruvate kinase (Leishmania mexicana) (Q27686 2-499 E452W): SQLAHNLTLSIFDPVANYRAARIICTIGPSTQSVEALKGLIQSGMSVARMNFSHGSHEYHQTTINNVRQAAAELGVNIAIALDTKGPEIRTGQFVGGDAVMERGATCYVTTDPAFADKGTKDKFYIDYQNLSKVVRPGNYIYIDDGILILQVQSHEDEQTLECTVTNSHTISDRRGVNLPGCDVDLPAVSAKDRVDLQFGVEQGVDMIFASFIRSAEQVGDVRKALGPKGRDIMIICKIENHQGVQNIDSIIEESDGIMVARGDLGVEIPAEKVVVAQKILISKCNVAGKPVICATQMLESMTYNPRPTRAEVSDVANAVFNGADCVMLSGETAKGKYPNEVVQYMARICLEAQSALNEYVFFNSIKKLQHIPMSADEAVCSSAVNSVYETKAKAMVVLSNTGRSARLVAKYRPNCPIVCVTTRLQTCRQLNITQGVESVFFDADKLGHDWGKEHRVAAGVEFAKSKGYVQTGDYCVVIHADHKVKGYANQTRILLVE
# Sequence of Rap guanine nucleotide exchange factor 4 (Homo sapiens) (Q8WZA2 whole entry, looked up): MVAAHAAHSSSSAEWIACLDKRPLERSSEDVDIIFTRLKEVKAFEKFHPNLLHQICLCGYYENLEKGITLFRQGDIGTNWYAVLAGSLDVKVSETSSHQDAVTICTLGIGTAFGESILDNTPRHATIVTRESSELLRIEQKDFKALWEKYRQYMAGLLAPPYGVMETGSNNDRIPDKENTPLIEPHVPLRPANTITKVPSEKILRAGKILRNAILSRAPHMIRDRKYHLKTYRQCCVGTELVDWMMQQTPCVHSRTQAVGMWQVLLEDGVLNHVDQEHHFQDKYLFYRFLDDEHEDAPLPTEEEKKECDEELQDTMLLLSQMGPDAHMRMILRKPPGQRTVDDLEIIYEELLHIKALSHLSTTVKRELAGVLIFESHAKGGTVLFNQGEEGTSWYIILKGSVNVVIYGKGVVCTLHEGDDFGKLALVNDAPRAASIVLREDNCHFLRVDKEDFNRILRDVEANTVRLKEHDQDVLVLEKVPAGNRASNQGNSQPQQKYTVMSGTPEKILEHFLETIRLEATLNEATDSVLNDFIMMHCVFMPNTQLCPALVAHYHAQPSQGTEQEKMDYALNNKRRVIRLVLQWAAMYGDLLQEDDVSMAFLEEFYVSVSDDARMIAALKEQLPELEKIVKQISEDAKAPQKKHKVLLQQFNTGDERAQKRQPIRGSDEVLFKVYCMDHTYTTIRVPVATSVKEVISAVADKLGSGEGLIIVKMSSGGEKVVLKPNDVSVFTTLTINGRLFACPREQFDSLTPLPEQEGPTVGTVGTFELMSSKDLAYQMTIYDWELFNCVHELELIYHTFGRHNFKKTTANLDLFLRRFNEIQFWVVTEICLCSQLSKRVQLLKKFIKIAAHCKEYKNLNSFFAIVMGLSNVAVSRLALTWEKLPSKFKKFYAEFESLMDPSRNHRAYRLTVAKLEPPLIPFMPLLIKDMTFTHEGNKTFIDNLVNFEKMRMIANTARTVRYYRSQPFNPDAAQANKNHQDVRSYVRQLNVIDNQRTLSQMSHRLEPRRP
# Sequence of Cytochrome P450 2C19 (Homo sapiens) (P33261 whole entry, looked up): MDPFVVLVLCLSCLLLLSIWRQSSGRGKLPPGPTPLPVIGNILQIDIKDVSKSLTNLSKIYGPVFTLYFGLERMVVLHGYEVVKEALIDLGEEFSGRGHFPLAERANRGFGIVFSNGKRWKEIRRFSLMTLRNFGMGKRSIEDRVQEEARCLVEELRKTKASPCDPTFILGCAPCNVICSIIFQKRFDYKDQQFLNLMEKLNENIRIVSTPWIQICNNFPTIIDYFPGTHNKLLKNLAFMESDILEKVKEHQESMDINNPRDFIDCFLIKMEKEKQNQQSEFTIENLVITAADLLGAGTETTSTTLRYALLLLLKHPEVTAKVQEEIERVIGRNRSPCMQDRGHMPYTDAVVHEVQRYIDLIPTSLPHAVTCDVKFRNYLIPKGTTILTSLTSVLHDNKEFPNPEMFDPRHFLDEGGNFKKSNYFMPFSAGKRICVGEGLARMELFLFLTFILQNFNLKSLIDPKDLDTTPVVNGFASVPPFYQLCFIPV
# Sequence of Muscarinic acetylcholine receptor M1 (Rattus norvegicus) (P08482 whole entry, looked up): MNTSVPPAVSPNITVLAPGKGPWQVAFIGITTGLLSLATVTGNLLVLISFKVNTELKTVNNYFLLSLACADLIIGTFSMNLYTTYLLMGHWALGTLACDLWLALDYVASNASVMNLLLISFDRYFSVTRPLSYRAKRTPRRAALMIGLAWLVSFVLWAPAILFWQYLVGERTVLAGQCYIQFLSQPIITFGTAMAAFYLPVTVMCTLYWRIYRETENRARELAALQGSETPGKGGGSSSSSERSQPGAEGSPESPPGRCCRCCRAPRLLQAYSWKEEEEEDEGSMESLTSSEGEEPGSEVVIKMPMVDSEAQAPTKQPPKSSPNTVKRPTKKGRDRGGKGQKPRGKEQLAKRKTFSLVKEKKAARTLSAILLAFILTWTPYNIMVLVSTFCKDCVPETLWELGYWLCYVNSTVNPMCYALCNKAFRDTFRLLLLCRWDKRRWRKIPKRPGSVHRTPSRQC
# Sequence of Cytochrome P450 2C9 (Homo sapiens) (P11712 whole entry, looked up): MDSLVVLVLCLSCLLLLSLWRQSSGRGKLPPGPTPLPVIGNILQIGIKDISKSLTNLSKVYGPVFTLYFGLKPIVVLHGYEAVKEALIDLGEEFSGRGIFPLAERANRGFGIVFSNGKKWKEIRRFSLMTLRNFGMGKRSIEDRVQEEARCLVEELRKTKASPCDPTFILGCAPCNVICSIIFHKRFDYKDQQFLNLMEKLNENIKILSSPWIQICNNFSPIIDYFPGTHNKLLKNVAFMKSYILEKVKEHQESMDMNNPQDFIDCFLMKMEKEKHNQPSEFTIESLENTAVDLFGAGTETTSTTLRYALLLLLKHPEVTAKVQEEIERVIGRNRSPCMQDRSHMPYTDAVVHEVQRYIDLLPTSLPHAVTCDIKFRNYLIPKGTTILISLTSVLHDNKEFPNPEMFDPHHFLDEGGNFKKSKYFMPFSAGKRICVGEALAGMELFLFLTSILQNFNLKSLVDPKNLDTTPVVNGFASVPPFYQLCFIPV
smiles,measurement,setting,value
O=C(O)[C@H]1CCCN(CCC=C(c2ccccc2)c2ccccc2)C1,Potency,[1],7.94 µM (active)
same,outcome,[2],inactive
same,Potency,[3],inactive
same,Potency,[4],inactive
same,outcome,[5],inactive
same,outcome,[6],inactive
same,outcome,[7],inactive
same,outcome,[8],inactive
CCCN[C@@H](C)C(=O)Nc1ccccc1C,outcome,[2],inactive
same,outcome,[5],inactive
same,outcome,[6],inactive
same,outcome,[7],inactive
same,outcome,[8],inactive
CC1(C)Oc2ccc(C#N)cc2[C@H](N2CCCC2=O)[C@H]1O,Potency,[1],inactive
same,Potency,[9],inactive
Cc1ccccc1[C@@H](OCCN(C)C)c1ccccc1,Potency,[1],inactive
same,outcome,[2],inactive
same,outcome,[5],inactive
same,outcome,[6],inactive
same,outcome,[7],inactive
same,outcome,[8],inactive
Cn1c(=O)c(-c2cc(F)cc(F)c2)nc2cnc(Nc3ccccc3)nc21,Potency,[10],inactive
same,Potency,[11],inactive
same,Potency,[12],inactive
N#CCCn1c(=O)cnc2cnc(OCc3ccccc3)nc21,Potency,[9],inactive
COc1ccccc1-c1cc(C(F)(F)F)nc(S(=O)(=O)CCCC(=O)Nc2ccc(F)cc2F)n1,Potency,[13],4.47 µM (active)
Cc1cccc(CNc2ncncc2-c2ccccc2Cl)c1,Potency,[14],2 µM (active)
same,activation,[15],-10.3%
same,Potency,[10],inactive
same,Potency,[11],inactive
same,Potency,[12],inactive
COc1ccc(-c2nc3cnc(OC)nc3n(-c3ccccc3)c2=O)cc1,Potency,[10],inactive
same,Potency,[11],inactive
same,Potency,[12],inactive
COc1ccccc1CCn1c(=O)c(-c2cn(C)c3ccccc23)nc2cncnc21,Potency,[1],0.316 µM (active)
same,Potency,[9],0.316 µM (active)
same,Potency,[10],inactive
same,Potency,[11],inactive
same,Potency,[12],inactive
NC(=NCc1ccc(Cl)c(Cl)c1)NC(=O)c1nc(Cl)c(N)nc1N,Potency,[4],inactive
same,outcome,[5],inactive
same,outcome,[6],inactive
same,outcome,[7],inactive
same,outcome,[8],inactive
COc1ccc(-c2nc3cnc(N(C)C)nc3n(-c3ccccc3)c2=O)cc1,Potency,[11],inactive
COc1ccc(-c2nc3cnc(OC)nc3n(CCC#N)c2=O)cc1,Potency,[10],inactive
same,Potency,[11],inactive
same,Potency,[12],inactive
COc1cc(C)c(C(=O)Oc2cc(C)c(C(=O)O)c(O)c2C)c(OC)c1C,Potency,[16],inactive
same,Potency,[17],inactive
same,Potency,[18],49.4 µM (active)
COc1ccc(Oc2ncc3nc(-c4cccs4)c(=O)n(Cc4cccs4)c3n2)cc1,Potency,[15],3.16 µM (active)
CN(C)c1ncc2nc(CCc3ccccc3)c(=O)n(Cc3ccc(F)cc3)c2n1,Potency,[9],0.794 µM (active)
same,Potency,[19],inactive
same,Potency,[16],inactive
same,Potency,[17],inactive
same,Potency,[18],inactive
COc1cccc(Nc2ncc3nc(-c4cccs4)c(=O)n(-c4ccccc4)c3n2)c1,Potency,[12],inactive
same,Potency,[19],inactive
same,Potency,[16],70.6 µM (active)
same,Potency,[18],inactive
c1cncc(-c2nc(-n3ccnc3)c3ccccc3n2)c1,Potency,[10],11.2 µM (active)
same,Potency,[11],11.2 µM (active)
same,Potency,[12],12.6 µM (active)
CCCCCc1c2c(cc(O)c1C(=O)O)OC(=O)c1cc(C(=O)CCCC)c(OC)cc1O2,Potency,[19],42.6 µM (active)
same,Potency,[16],inactive
same,Potency,[17],inactive
COc1cccc(-c2cc(NCCc3c[nH]c4ccc(OC)cc34)ncn2)c1,Potency,[9],0.501 µM (active)
same,Potency,[10],4.47 µM (active)
same,Potency,[11],12.6 µM (active)
same,Potency,[19],inactive
same,Potency,[16],inactive
same,Potency,[17],inactive
same,Potency,[18],inactive
COc1ccc(-n2c(=O)c(-c3ccc(F)c(F)c3)nc3cncnc32)cc1,Potency,[10],inactive
same,Potency,[11],inactive
same,Potency,[12],inactive
Cc1noc(C)c1-c1ccc2ncnc(NCCN3CCOCC3)c2c1,Potency,[10],8.91 µM (active)
same,Potency,[11],6.31 µM (active)
same,Potency,[12],8.91 µM (active)
CCNc1ncc2nc(-c3ccc(F)cc3)c(=O)n(C)c2n1,Potency,[10],inactive
same,Potency,[11],inactive
same,Potency,[12],inactive
CC(=O)NCCNc1ncnc2ccc(-c3ccccc3C#N)cc12,Potency,[10],14.1 µM (active)
same,Potency,[11],14.1 µM (active)
CCOc1ccc(NC(=O)c2c(NC(=O)Cc3ccccc3)sc3c2CCC(C)C3)cc1 (centres undefined),Potency,[13],5.62 µM (active)
CC(=O)OC1CC[C@]2(C)C(CC(OC(C)=O)[C@@]3(C)C4=CC(=O)OC(c5ccoc5)[C@]4(C)CCC23)C1(C)C (some centres undefined),Potency,[19],inactive
same,Potency,[16],inactive
same,Potency,[17],inactive
c1cncc(CNc2ccnc(-c3cccnc3)n2)c1,Potency,[12],inactive
COc1cccc(Nc2ncc3nc(CCc4ccccc4)c(=O)n(Cc4cccs4)c3n2)c1,Potency,[10],inactive
same,Potency,[11],inactive
same,Potency,[12],inactive
CCCCOc1ccc(CN2C(=O)C(=O)c3cc(Br)cc(C)c32)cc1OC,Potency,[13],10 µM (active)

# From PubChem BioAssay (NCATS)
